Results filed as inconclusive are left out. Calls of active or inactive are those of the source. Calls come from the whole dose curve; as a rule, active = well fitted inhibition curve with a large enough effect; inconclusive = small, poorly fitted or top-dose-only effect; inactive = no such curve, though single readings can be large or run the other way.
Test system: zebrafish ABCB5 (Abcb5) multidrug transporter
Experiment: qHTS for characterization and localization of zebrafish homologs of the human ABCB1 multidrug transporter: ABCB5 transfected cells
Conditions: CellTiter-Glo luminescence viability, 72 h
From the text: The zebrafish has emerged as a potential model to study the blood-brain barrier (BBB) given its similarities with mammalian systems. However, little information has been available with regard to homologous ATP-binding cassette transporters expressed at the zebrafish BBB. Two transporters that are highly expressed at the human BBB are P-glycoprotein (P-gp, encoded by the ABCB1 gene) and ABCG2 (encoded by the ABCG2 gene). In this study, we focus on characterization of P-gp homologs in the zebrafish, which has two genes that are homologous to human ABCB1 - abcb4 and abcb5. We generated stably-transfected cell lines to determine their substrate specificities. […] Zebrafish abcb4 also colocalized with claudin 5 expression in brain endothelial cells.
A high-throughput screen was performed as previously described on empty vector transfected cells, P-gp-overexpressing MDR-19 cells and cells transfected with full-length zebrafish abcb4 (ZF Abcb4) or abcb5 (ZF Abcb5). Briefly, cells were plated into 1536-well plates at a density of 500 cells/well in 5 uL media. […] CellTiter-Glo reagent (Promega) was dispensed into the wells, incubated for 5 min and luminescence was read on a ViewLux instrument (Perkin-Elmer). […]

| Structure (SMILES) | Potency |
| --- | --- |
| C=CCON=C(C[C@H]1O[C@@H]2O[C@]3(C)CC[C@@H]4[C@H](C)CC[C@@H]([C@H]1C)[C@@]24OO3)[C@H]1O[C@@H]2O[C@]3(C)CC[C@H]4[C@H](C)CC[C@@H]([C@@H]1C)[C@@]24OO3 | 526 nM (active) |
| C[C@@H]1[C@@H](CC(C[C@H]2O[C@@H]3O[C@]4(C)CC[C@@H]5[C@H](C)CC[C@@H]([C@H]2C)[C@@]35OO4)C[S+](=O)([O-])c2ccc(COC(=O)N(C)C)cc2)O[C@@H]2O[C@]3(C)CC[C@H]4[C@H](C)CC[C@@H]1[C@@]24OO3 (some centres not stated) | 590 nM (active) |

— PubChem BioAssay AID1508633 (National Center for Advancing Translational Sciences (NCATS), 2021)
